Test results reported in PubChem BioAssay AID1159580 (chemical genetic matrix, 2015).
Among all 5,500 compounds or so, about 2,000 (36%) were called active. Inconclusive results (about 18%) are left out. Rule as the data show it: active = normalized growth mostly below about 0.91 (no sharp cut-off); inconclusive = no clear call, values can overlap the other calls; inactive = mostly above about 0.92. Some of the results follow.

Assay: chemical genetic growth profiling, strain panel (AID 1159580);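 also: tested at 20 µM; growth read once vehicle control cultures reached saturation at 30 °C; 1 = growth at the plate median or of vehicle wells; lower values mean less growth of the strain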
Conditions: S. cerevisiae deletion strains, growth OD

Measured: normalized growth

O=Cc1ccccc1O[C@@H]1O[C@H](CO)[C@H](O)[C@@H](O)[C@H]1O
inactive: locus YHR030C, strain SLT2, stronger effect = lower value 1.06 | locus YHR079C, strain IRE1, stronger effect = lower value 1.06 | locus YJL095W, strain BCK1, stronger effect = lower value 0.996 | locus YJR066W, strain TOR1, stronger effect = lower value 0.99 | locus YLR113W, strain HOG1, stronger effect = lower value 1.03 | locus YNL183C, strain NPR1, stronger effect = lower value 0.992 | locus YOR231W, strain MKK1, stronger effect = lower value 1.06 | locus YPL256C, strain CLN2, stronger effect = lower value 1.06
